Screens from PubChem.
In the library only some 12% were active in any assay of this set; here they are far more common.
CHX counter: affects cycloheximide protein synthesis inhibition readout, counter-screen | cell reporter, cycloheximide protein synthesis inhibition counterscreen | max response, % | actives 12% (n = 300,000); in the data active = max response mostly above about 13%, no sharp cut-off; inactive = mostly below about 14%; note: read at 38.3 µM for the half of the compounds with a filed dose
Shiga inhibitor: Shiga toxin inhibition; Vero cells, Shiga toxin protein synthesis inhibition reporter; actives 9.2% (n = 290,000); inhibition, % at 38.7 µM; in the data active = inhibition mostly above about 28%, no sharp cut-off; inactive = mostly below about 43%
SARS PLpro yeast: inhibitors of SARS-CoV papain-like protease in yeast | S. cerevisiae expressing SARS-CoV PLpro, growth rescue | Potency, µM (titrated, usually from 32.9 µM), usual class: activators | actives 0.19% (n = 330,000); note: nearly all actives have a fitted effect of over 55% in size
NS1 function inh: inhibitors of influenza NS1 protein function; Potency, µM (top dose mostly 46.1 µM); actives 0.4% (n = 270,000); note: actives are rising curves; nearly all actives have a fitted effect of over 50% in size
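OD600 was taken as the measure of yeast growth restored by compound in an NS1-expressing S. cerevisiae strain. Cells had been washed out of glucose medium and diluted 1:100 into galactose -URA medium, pH 6.0.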
NS1 inh valid: validation of influenza NS1 protein function inhibitors; shares compounds with NS1 function inh; influenza NS1 function cell assay, 15-point titration; activity change, negative = inhibition, % at 32.9 µM; 1,400 tested, under 10 active
PR8 titer: influenza virus titer reduction, NS1 project | shares compounds with NS1 function inh | MDCK infected influenza A/PR/8/34, virus titer TCID50; stronger effect = lower value | virus titer (log TCID50), log10 TCID50 at 5 µM | actives 30% (n = 95) | AID 504647; call rule not given here
Hits are given with their value; n = inactive; u = inconclusive; x = not tested or not shown. Unless noted, calls come from the whole dose curve.

SMILES	CHX counter	Shiga inhibitor	SARS PLpro yeast	NS1 function inh	NS1 inh valid	others
CC(SC1=NCCN1S(=O)(=O)c1ccccc1)c1ccccc1 (centres undefined)	n	n	n	n	x
O=C(COc1ccc(F)cc1Cl)Nc1cc(S(=O)(=O)N2CCOCC2)ccc1N1CCCCC1	n	n	n	3.5µM	n
Cc1ccc(NC(=O)Cn2nc(-c3ccccc3Cl)ccc2=O)c(Br)c1	n	n	n	x	x
COc1ccc(S(=O)(=O)N2CCCC(C(=O)N3CCOCC3)C2)cc1OC (centres undefined)	n	n	n	n	x
O=C(COC(=O)c1cccc(S(=O)(=O)N2CCOCC2)c1)Nc1nc(-c2ccccc2Cl)cs1	28.2	93.1	n	11.2µM	u
COC(=O)CN1C(=S)N(c2ccc(OC)cc2)C(=O)/C1=C/c1ccc(OC)cc1	n	n	n	n	x
O=C(O)C[C@H](Cc1ccccc1)C(=O)O	x	x	x	n	x
Cc1cccc(Nc2nnc(SC/C(O)=C(\C#N)c3nc4ccccc4[nH]3)s2)c1	n	n	n	13µM	n
COc1ccc(Cl)cc1S(=O)(=O)NC(C)C(=O)NCc1ccncc1 (centres undefined)	n	n	n	n	x
CC(C)CC(=O)NC(NC(=S)Nc1sc2c(c1C#N)CCCC2)C(Cl)(Cl)Cl (centres undefined)	n	n	n	7.1µM	n	PR8 titer=n
O=C(Cn1cnc2scc(-c3ccc(Cl)cc3)c2c1=O)N1CCOCC1	n	n	n	u	n
CCOc1ccc(CCNC(=O)CCCn2nc(C)c3c(C)n(-c4ccccc4)nc3c2=O)cc1	n	n	n	n	x
CC(C)OCCCNC(=O)c1c(N)n(/N=C/c2ccccn2)c2nc3ccccc3nc12	n	n	n	8.9µM	n
Cc1ccc(NC2=NC(c3ccco3)n3c(nc(C)cc3=O)N2)c(C)c1 (centres undefined)	n	n	n	n	x
Oc1ccccc1Nc1ccccn1	n	n	n	u	n
CC(C)C[C@H](NC(=O)c1[nH]cnc1C(=O)N[C@@H](C)C(=O)OCc1ccccc1)C(=O)OC(C)(C)C	n	n	n	13µM	n
Cc1ccc(C)c(NC(=O)CN(C)C(=O)c2ccc(-c3ccc(Cl)cc3)o2)c1	x	x	n	x	x
O=C1CN(C(=O)c2cc([N+](=O)[O-])ccc2Cl)C(c2ccc(F)cc2)c2cc(F)ccc2N1 (centres undefined)	n	n	n	n	x
COc1ccc(Br)c(/C=N/NC(=O)COc2ccc(-c3ccccc3)cc2)c1	n	n	x	u	n
CCCc1cc(=O)[nH]c(SCC(=O)CSc2nc(CCC)cc(=O)[nH]2)n1	n	n	n	8.91µM	n
O=C(CSc1nnnn1Cc1ccccc1)c1ccc(F)cc1	n	n	n	7.94µM	n
CCC(C)NC(=O)c1c(N)n(/N=C/c2ccccn2)c2nc3ccccc3nc12 (centres undefined)	n	n	n	11µM	u
CN(C)S(=O)(=O)c1ccc(Cl)c(NC(=O)COC(=O)/C=C/c2ccc(S(=O)(=O)N3CCOCC3)cc2)c1	n	n	n	20µM	u
O=C1NC(=Nc2ccccc2)S/C1=C\C=C\c1ccco1	n	n	n	4.5µM	u
CCc1ccc(C(=O)OCC(=O)NCCNC(=O)COC(=O)c2ccc(CC)cc2)cc1	n	n	n	n	x
SMILES	CHX counter	Shiga inhibitor	SARS PLpro yeast	NS1 function inh	NS1 inh valid	others
Cc1nc2ccccn2c1/C(O)=C1\C(=O)C(=O)N(CCCN(C)C)C1c1ccc(Cl)cc1 (centres undefined)	x	x	x	n	x
CSc1nc(-c2ccccc2)nn1S(=O)(=O)c1ccc(Cl)cc1	n	n	n	u	x
O=C(O)/C=C\C(=O)Nc1cccc2c1-c1ccccc1C2=O	x	x	x	n	x
CC(C)Oc1ccc(C(=O)OCC(=O)c2ccc[nH]2)cc1	x	x	n	x	x
O=C(/C=N/O)NCCCN1CCOCC1	n	n	n	u	n
O=C(N1CCCCC1)C12CC3CC(CC(C3)C1)C2	n	n	n	n	x
O=c1cc(-c2ccc(F)cc2)[nH][nH]1	n	n	n	13µM	n
Cc1ccc(NC(=O)CN2C(=O)S/C(=C\c3cc(C)n(-c4cccc(C(=O)O)c4)c3C)C2=O)cc1	n	n	n	11µM	n
Oc1ccccc1-c1n[nH]c(=S)n1Cc1ccco1	n	n	n	n	x
CCCCCCn1c(COc2ccccc2F)nnc1SCC(=O)c1c(N)n(C)c(=O)n(C)c1=O	n	n	n	u	n
COc1cc(CC(NC(C)=O)C(=O)NC2CCN(C(=O)Nc3ccccc3C)CC2)cc(OC)c1 (centres undefined)	n	n	n	n	x
